Data: PMC4336329 (PLoS ONE, 2015)
Among all 310,000 compounds or so, about 14,000 (4.5%) showed an effect of 50% or more. Effects have a minus sign here. The sample holds strong results, similar compounds and a random draw of the others, so the mix is not that of the screen.

These compounds were tested against human ether-à-go-go-related gene (hERG) potassium channel (human, UniProt Q12809) (assay: primary screen, population patch clamp on CHO cells stably expressing hERG; higher = less effect of the substance).
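Note: peak tail current of the secondary pulse compared with the same well before compound.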

human ether-à-go-go-related gene (hERG) potassium channel, sequence (Q12809 whole entry, looked up): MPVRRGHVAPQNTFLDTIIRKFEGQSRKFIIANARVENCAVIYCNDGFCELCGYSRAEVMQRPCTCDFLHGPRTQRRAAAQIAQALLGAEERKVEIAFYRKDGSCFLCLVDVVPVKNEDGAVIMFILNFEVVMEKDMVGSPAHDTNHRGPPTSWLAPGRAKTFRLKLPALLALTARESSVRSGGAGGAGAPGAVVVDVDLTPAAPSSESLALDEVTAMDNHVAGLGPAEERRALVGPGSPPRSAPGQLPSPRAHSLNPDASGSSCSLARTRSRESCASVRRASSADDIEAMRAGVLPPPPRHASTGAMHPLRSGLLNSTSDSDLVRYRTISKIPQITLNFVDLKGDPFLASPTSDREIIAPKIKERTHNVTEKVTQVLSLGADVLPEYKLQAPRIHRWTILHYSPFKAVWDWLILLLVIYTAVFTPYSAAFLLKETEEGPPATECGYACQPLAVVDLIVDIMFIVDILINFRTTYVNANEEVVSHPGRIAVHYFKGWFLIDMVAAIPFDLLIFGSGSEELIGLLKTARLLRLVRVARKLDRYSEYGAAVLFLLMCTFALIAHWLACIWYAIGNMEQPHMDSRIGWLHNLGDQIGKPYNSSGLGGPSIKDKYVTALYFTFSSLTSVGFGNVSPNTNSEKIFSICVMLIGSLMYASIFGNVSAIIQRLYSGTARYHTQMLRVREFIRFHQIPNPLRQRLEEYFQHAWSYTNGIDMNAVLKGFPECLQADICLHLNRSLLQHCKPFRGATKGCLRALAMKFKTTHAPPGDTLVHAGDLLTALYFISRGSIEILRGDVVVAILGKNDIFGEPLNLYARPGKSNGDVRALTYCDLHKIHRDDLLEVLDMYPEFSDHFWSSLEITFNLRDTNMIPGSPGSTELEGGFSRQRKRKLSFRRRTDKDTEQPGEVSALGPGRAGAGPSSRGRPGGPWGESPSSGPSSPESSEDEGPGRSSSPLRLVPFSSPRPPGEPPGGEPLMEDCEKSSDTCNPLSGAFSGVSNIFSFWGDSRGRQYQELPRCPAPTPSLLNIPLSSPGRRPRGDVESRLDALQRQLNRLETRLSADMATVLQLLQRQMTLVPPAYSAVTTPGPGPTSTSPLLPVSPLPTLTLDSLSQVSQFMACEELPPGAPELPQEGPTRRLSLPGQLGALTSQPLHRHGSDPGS

Compound | hERG current change (%, negative = inhibition) at 10uM [%]
Cc1cc(-c2nnc3n2N=C(c2ccccc2)CS3)n[nH]1 | -22.7
COc1ccccc1C(=O)N(CCC1CCCN1C)c1nc2ccccc2s1 (centres unmarked) | -50.9
CC(=O)N1CC(C)Sc2ccc(S(=O)(=O)NCCc3cccc(C)c3)cc21 (centres unmarked) | 0.141
COc1ccccc1-c1cc(C(=O)Nc2c(C)n(C)n(-c3ccccc3)c2=O)no1 | -34.9
C/C(=N/NC(=O)c1ccc2c(c1)OCO2)c1ccc(NC(=O)c2ccc(F)cc2)cc1 | 9.33
O=C(O)C(=O)O.c1ccc(-c2cc(N3CCOCC3)nc3ccccc23)cc1 | -11.6
O=C(c1cc2ccccc2o1)N(Cc1ccco1)Cc1cccs1 | -35.4
COc1ccc(S(=O)(=O)N2CCC3(CC2)CC(=O)c2ccccc2O3)cc1C | -3.6
CCn1c(C)cc(C(=O)CSc2nnnn2C2CCCC2)c1C | -53.5
Cc1ccc(CN2CCN(Cc3ccc(-n4cccn4)cc3)CC2CCO)cc1 (centres unmarked) | -78.1
CC[C@@H]1CN(C)[C@H]2Cc3c([nH]c4ccccc34)C(=O)C[C@@H]1[C@@H]2C(=O)OC | 11.8
N#C/C(=N\O)c1nc(-c2ccccc2)cs1 | 15.9
O=C(NCc1ccc(F)cc1)C(=O)NCC1OCCN1C(=O)c1cccs1 (centres unmarked) | -4.15
CCOC(=O)C1(CCOC)CCN(Cc2ccncc2)CC1 | 8.26
O=C(CN1CCN(S(=O)(=O)N2CCCCC2)CC1)Nc1cc(Cl)cc(Cl)c1 | -32.5
CCNc1nc(NCC)nc(Oc2ccc(C(=O)OC)cc2)n1 | -5.78
C/C(=N\O)c1c(O)cc(-c2ccccc2)n(-c2ccccc2)c1=O | 8.56
CCc1nnc(NC(=O)CN2CCN(c3ccccc3F)CC2)s1.Cl | -12.9
CC(/C=C/c1ccc2c(c1)OCO2)=N\NC(=O)c1ccccc1 | 10.3

Compound | hERG current change (%, negative = inhibition) at 10uM [%]
O=C(c1ccco1)N1CCN(S(=O)(=O)/C=C/c2ccccc2)CC1 | -38.3
COc1ccc(NC(=O)c2ccccc2CC[N+](=O)[O-])cc1 | 9.51
Cc1cc(=O)oc2cc(OCC(=O)N3C[C@H]4C[C@@H](C3)c3cccc(=O)n3C4)ccc12 | 1.52
CN(CCN1CCOCC1)C(=O)CC1C(=O)NCCN1Cc1ccccc1F (centres unmarked) | 12
COc1cccc(NC(=O)C(Sc2nc3ccccc3c(=O)n2CC(C)C)c2ccccc2)c1 (centres unmarked) | 11.8
Nc1cc(Cl)ccc1N1CCOCC1 | -1.57
Cc1ccccc1CSc1ccc2nnc(-c3ccccn3)n2n1 | -81.6
CCc1cccc(C)c1NC(=S)NCC(c1cccnc1)N1CCOCC1 (centres unmarked) | -14.3
O=C(c1ccc(F)cc1)N1CCN(c2ccc([N+](=O)[O-])c(N3CCOCC3)c2)CC1 | -58.3
Cc1cccc(-n2c(C)cc(/C=N\NC(=O)c3ccco3)c2C)c1 | -12.8
CN(C(=O)CC1C(=O)NCCN1Cc1cccc(F)c1F)C1CC(C)(C)NC(C)(C)C1 (centres unmarked) | 26.1
COC(=O)c1cc(Br)c(=O)n(-c2ccc(F)cc2)c1 | -63.9
O=C(CSc1nnnn1-c1ccc(Cl)cc1)NNC(=O)c1ccc([N+](=O)[O-])cc1 | -23.2
COCC(=O)N1CCC(Oc2ccc(C(=O)NCCCC3CCCC3)cc2)CC1 | -71.5
CC(C)CC(=O)Nc1cccc(-c2nc3ccccc3[nH]2)c1 | -16.5
Cc1ccc(S(=O)(=O)N2CCC(C(=O)OCc3c(C)noc3C)CC2)cc1C | -15.8
CN1C(C(=O)NCc2ccco2)CC2Cn3c(nc4cc(Cl)c(Cl)cc43)C21 (centres unmarked) | -43.2
CCc1nc(C)ccc1OCC(=O)NCCCN(C)C.O=C(O)C(=O)O | 4.48
CCCCC(C(=O)O)C(C)CC(=O)Nc1nncs1 (centres unmarked) | 13.1

Compound | hERG current change (%, negative = inhibition) at 10uM [%]
CCN(CC)CCCn1c(=S)[nH]c2ncccc2c1=O | -15.9
O=[N+]([O-])c1ccc(Sc2n[nH]c(-c3ccco3)n2)nc1 | -0.59
CS(=O)(=O)N1CCCC(C(=O)NCCCN2CCC(Cc3ccccc3)CC2)C1 (centres unmarked) | -33.5
O=C(c1ccco1)N1CCN(c2nc3ccccc3c(=O)n2-c2ccccc2)CC1 | -54.9
CO/N=C(\C(=O)O)c1csc(NN=C(C)C)n1 | 16.2
CCOC(=O)c1ccc(Cl)c(NC(=O)c2ccc(-c3ccccc3)cc2)c1 | 1.02
COc1ccc(N2CCN(CCCNC(=O)C(=O)c3c(C)n(C)c4ccccc34)CC2)cc1 | -64.1
O=C(NCc1ccc(F)cc1)C1CCCN(C(=O)Nc2ccccc2)C1 (centres unmarked) | -38.5
O=C(Nc1cccc(C(=O)O)c1)/C(=C\c1ccc2c(c1)OCO2)NC(=O)c1ccccc1Cl | 3.5
COc1cc(C(=O)N(CCc2ccccc2)C2CC3CCC(C2)N3C)cc(OC)c1OC.Cl.O (centres unmarked) | -38.3
Cc1ccc(CN2CCC(n3nccc3NC(=O)C3CCOC3)CC2)cc1C (centres unmarked) | -20.5
Cc1ccc(Nc2cc(C)nc3nc(C)nn23)c(C)c1 | 9.08
O=C(/C=C/c1ccccc1)N1CCN(C(=O)c2ccco2)CC1 | -28.6
CC12CC3CC(C)(C1)CC(NCc1ccncc1)(C3)C2.Cl | -58.7
COC(=O)c1ccc(CSc2ccc3nnc(-c4ccccn4)n3n2)o1 | -62.8
Cc1cc(=O)oc2cc(OCC(=O)NCCCN3CCCC3=O)ccc12 | 29.5
N#CCCN1CCN(C(=S)c2ccc(-c3ccc(Cl)c(Cl)c3)o2)CC1 | -14.1
Clc1ccc(-c2csc(N/N=C\c3cccnc3)n2)cc1 | 6.05
